# Columns and labels:
# [1] = target: T1, Tyrosine-protein kinase receptor TYRO3 (Homo sapiens) (UniProt Q06418); details: at 1 µM
# T1 sequence (whole entry): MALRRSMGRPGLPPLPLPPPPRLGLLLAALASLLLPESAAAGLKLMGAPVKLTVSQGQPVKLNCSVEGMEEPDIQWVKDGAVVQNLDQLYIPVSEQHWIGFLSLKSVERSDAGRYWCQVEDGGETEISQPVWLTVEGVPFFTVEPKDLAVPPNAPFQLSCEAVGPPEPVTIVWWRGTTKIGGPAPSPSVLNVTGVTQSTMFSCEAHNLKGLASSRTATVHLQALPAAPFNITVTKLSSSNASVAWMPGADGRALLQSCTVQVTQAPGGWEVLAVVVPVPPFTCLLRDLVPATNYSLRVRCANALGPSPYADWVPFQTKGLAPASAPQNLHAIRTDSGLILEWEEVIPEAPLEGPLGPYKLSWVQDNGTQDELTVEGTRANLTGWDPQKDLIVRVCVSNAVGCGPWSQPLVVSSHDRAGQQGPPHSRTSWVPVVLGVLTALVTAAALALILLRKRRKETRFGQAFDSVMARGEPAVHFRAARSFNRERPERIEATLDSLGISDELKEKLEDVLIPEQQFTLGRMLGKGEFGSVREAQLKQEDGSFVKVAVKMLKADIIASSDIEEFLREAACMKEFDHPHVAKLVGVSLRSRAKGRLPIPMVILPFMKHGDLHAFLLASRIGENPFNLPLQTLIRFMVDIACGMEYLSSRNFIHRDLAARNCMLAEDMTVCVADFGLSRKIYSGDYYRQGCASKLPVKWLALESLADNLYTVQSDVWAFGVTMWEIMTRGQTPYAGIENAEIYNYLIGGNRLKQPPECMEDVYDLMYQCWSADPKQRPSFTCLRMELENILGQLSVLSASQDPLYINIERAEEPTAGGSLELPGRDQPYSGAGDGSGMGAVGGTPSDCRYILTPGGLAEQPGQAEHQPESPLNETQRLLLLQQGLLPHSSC
# [2] = target: Tyrosine-protein kinase Yes (Homo sapiens) (UniProt P07947); details: at 0.1 µM
# [3] = target: Tyrosine-protein kinase Yes (Homo sapiens) (UniProt P07947); details: at 1 µM
# [4] = target: T2, Tyrosine-protein kinase ZAP-70 (Homo sapiens) (UniProt P43403); details: at 0.1 µM
# T2 sequence (whole entry): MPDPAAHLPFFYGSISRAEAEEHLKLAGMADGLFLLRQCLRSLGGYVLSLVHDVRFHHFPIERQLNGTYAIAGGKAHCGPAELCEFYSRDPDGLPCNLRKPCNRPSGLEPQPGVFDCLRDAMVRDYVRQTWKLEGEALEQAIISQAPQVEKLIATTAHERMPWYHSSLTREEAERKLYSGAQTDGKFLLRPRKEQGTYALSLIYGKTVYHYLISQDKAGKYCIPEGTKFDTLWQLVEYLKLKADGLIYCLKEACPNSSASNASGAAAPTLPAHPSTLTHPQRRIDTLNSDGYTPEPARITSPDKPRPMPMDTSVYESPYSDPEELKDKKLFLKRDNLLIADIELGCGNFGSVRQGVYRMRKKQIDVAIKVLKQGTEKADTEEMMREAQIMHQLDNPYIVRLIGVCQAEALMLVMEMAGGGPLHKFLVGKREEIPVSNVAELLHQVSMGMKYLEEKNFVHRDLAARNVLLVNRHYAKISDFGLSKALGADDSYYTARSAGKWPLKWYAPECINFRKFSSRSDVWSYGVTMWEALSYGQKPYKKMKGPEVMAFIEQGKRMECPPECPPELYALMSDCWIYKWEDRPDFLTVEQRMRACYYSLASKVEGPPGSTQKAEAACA
# [5] = target: T2, Tyrosine-protein kinase ZAP-70 (Homo sapiens); details: at 1 µM
# [6] = target: Serine/threonine-protein kinase B-raf (Homo sapiens) (UniProt P15056); details: at 0.1 µM
# [7] = target: Serine/threonine-protein kinase B-raf (Homo sapiens) (UniProt P15056); details: at 1 µM
# [8] = test system: Serine/threonine-protein kinase B-raf (Homo sapiens), P15056 [V600E]; details: at 0.1 µM
# [9] = test system: Serine/threonine-protein kinase B-raf (Homo sapiens), P15056 [V600E]; details: at 1 µM
# [10] = target: RAF proto-oncogene serine/threonine-protein kinase (Homo sapiens) (UniProt P04049); details: at 0.1 µM;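 also: values are mean CRAF kinase inhibition from profiling of the GSK Published Kinase Inhibitor Set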
# Chain of RAF proto-oncogene serine/threonine-protein kinase (Homo sapiens) (P04049 whole entry): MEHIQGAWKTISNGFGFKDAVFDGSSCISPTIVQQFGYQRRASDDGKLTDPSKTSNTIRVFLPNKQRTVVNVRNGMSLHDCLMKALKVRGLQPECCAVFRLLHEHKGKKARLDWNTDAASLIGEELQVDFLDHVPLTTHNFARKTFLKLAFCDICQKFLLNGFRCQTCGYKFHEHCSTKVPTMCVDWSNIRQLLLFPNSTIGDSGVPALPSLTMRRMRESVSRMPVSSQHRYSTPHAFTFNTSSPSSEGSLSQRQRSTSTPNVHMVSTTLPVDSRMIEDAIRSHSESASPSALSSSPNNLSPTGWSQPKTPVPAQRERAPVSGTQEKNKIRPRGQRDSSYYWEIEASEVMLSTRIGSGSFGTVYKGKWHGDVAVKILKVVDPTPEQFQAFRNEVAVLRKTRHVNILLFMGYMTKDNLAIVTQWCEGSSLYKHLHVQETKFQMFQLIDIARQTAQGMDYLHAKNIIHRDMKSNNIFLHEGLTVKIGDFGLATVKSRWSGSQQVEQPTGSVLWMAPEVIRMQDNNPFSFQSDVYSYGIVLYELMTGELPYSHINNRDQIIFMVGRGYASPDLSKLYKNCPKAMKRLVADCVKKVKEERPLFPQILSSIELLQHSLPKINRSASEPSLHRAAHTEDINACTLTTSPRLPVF
# Chain of Serine/threonine-protein kinase B-raf (Homo sapiens), P15056 [V600E] (P15056 whole entry V600E): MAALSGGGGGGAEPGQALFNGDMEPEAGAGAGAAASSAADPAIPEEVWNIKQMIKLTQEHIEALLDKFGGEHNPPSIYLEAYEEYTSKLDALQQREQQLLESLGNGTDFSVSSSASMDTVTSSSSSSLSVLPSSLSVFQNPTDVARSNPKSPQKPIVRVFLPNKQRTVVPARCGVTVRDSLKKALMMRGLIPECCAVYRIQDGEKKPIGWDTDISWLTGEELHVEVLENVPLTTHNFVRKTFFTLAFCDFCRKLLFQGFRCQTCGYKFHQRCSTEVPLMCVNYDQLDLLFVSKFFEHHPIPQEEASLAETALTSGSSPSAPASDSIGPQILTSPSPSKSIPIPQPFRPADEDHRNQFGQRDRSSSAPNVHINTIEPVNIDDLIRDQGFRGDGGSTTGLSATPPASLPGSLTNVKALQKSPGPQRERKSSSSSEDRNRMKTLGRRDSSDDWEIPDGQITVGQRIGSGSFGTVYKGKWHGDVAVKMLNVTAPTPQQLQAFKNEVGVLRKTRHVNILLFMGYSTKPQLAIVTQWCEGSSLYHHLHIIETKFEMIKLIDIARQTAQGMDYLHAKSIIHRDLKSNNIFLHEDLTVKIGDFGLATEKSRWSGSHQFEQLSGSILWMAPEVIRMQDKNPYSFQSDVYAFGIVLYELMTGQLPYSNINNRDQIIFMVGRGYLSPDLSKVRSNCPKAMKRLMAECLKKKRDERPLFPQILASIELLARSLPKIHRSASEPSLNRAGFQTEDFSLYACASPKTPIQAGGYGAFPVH
# Chain of Tyrosine-protein kinase Yes (Homo sapiens) (P07947 2-543 limits assumed): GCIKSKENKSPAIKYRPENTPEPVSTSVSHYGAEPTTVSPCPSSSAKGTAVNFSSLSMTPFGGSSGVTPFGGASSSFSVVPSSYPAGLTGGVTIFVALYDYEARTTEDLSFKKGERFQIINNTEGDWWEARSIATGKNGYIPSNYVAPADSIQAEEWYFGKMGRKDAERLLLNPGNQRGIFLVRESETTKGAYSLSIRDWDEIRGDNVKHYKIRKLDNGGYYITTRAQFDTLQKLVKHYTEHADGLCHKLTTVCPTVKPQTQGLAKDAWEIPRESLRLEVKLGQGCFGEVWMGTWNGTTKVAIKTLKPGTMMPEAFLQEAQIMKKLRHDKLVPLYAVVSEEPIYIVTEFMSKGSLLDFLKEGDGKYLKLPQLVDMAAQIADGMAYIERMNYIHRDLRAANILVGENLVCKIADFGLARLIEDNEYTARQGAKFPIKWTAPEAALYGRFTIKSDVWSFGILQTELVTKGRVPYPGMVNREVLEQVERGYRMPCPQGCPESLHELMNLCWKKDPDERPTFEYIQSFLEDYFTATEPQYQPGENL
# Chain of Serine/threonine-protein kinase B-raf (Homo sapiens) (P15056 whole entry): as the sequence (P15056 whole entry V600E) above, with E600V counted along it
SMILES,inhibition [1],inhibition [2],inhibition [3],inhibition [4],inhibition [5],inhibition [6],inhibition [7],inhibition [8],inhibition [9],inhibition [10]
Cc1ccc(NC(=O)CC2CC2)cc1-c1ccc(C(=O)NCC2CC2)cc1,4.65%,1.53%,2.46%,-0.2%,2.11%,4.43%,6.22%,4.33%,4.96%,3.39%
COc1cccc(-n2ncc3c(N/N=C/c4ccc(C)cc4)ncnc32)c1,4.49%,4.03%,13.8%,3.63%,11%,7.21%,11.2%,4.78%,6.08%,7.72%
Cc1cc(O)cc(C)c1/C=C/c1cncc(C(=O)N(C)C)c1,2.81%,0.44%,1.22%,1.81%,2.36%,3.04%,3.56%,4.11%,3.14%,6.23%
CCn1c(-c2nonc2N)nc2c(C#CC(C)(C)O)nc(OCCNC)cc21,3.31%,3.64%,3.28%,1.77%,1.49%,6.22%,7.65%,3.6%,3.03%,0.76%
OCc1ccc(-c2nc(-c3ccccn3)c(-c3ccc4c(c3)OCO4)[nH]2)cc1,1.02%,1.58%,-0.01%,1.4%,0.81%,5.65%,7.13%,6.24%,7.48%,-1.74%
CC(C)c1ccc2c(c1)NC(=O)/C2=N/Nc1ccc(S(N)(=O)=O)cc1,2.75%,2.45%,9.19%,-0.31%,1.5%,-0.82%,-1.25%,0.24%,-0.56%,-2.32%
CN(C)C(=O)O[C@@H]1CN[C@@H](C#Cc2cc3ncnc(Nc4ccc(OCc5cccc(F)c5)c(Cl)c4)c3s2)C1,-0.16%,3.49%,5.24%,0.96%,2.42%,0.07%,3.2%,0.85%,3.23%,-2.83%
Cc1ccc2c(c1)/C(=N/Nc1ccc(S(N)(=O)=O)cc1)C(=O)N2,0.35%,-0.04%,5.49%,1.31%,1.47%,0.51%,3.31%,0.4%,3.37%,0.26%
CCS(=O)(=O)c1ccc(OC)c(Nc2ncc(-c3cccc(OC)c3)o2)c1,40.6%,34.5%,80.2%,-1.53%,-2.95%,1.82%,5.54%,1.52%,4.88%,5.24%
CCS(=O)(=O)c1ccc(OC)c(Nc2nccc(N(C)c3ccc4c(C)n[nH]c4c3)n2)c1,7.2%,29.3%,73.9%,0.81%,2.48%,6.4%,8.1%,5.33%,5.98%,1.8%
CN1CCN(C(=O)c2ccc(NC(=O)Nc3ccc(N(C)c4ccnc(Nc5ccc(CS(C)(=O)=O)cc5)n4)cc3)cc2)CC1,21.9%,2.29%,16.2%,2.02%,5.2%,2.69%,14.5%,3.84%,11.8%,2.58%
CN(C)c1cc2c(Nc3ccc4c(cnn4Cc4ccccc4)c3)ncnc2cn1,7.51%,13.5%,49.8%,2.63%,5.85%,3.72%,3.71%,4.74%,4.34%,1.64%
NS(=O)(=O)c1cccc(-c2cc3ccncc3cc2OCc2ccccc2)c1,3.23%,0.88%,2.73%,2.48%,4.15%,6.76%,6.57%,5.8%,5.78%,2.97%
O=S(=O)(CCOCc1ccc(-c2ccc3ncnc(Nc4ccc(OCc5cccc(F)c5)c(Cl)c4)c3c2)o1)c1ccccc1,-0.33%,-1.93%,2.61%,-5.44%,0.81%,2.33%,3.21%,2.43%,3.05%,-0.94%
C[C@@H](Oc1cc(-n2cnc3ccc(OCC4CCN(C)CC4)cc32)sc1C(N)=O)c1ccccc1C(F)(F)F,6.92%,4.36%,13.2%,-2.7%,-1.19%,-0.94%,-2.8%,-0.73%,0.84%,12.6%
CS(=O)(=O)Nc1cccc(-c2ccc3c(NC(=O)C4CC4)n[nH]c3c2)c1,17.9%,2.95%,2.86%,1.35%,1.3%,1.25%,2.51%,1.61%,2.94%,8.26%
O=C1Nc2ccccc2/C1=C/Nc1ccc2[nH]c(=O)[nH]c2c1,21.6%,6.92%,27.2%,3.11%,7.45%,9.63%,10.4%,8.7%,8.75%,0.68%
COc1cccc(-n2nc(C)c3c(N/N=C(\C)c4ccncc4)ncnc32)c1,2.25%,1.18%,0.82%,0.82%,2.35%,0.14%,-1.61%,0.28%,-0.78%,-2.44%
N#Cc1c(NC(=O)c2ccccc2F)sc2c1CCCC2,-1.16%,2.43%,-1.67%,-3.51%,0.2%,-1.34%,-1.56%,-0.04%,1.18%,-2.08%
NS(=O)(=O)c1ccc(-c2cc3ccncc3cc2OCc2ccccc2)cc1,4.23%,3.11%,3.16%,0.37%,-0.77%,4.65%,6.35%,5.61%,4.49%,2.9%

SMILES,inhibition [1],inhibition [2],inhibition [3],inhibition [4],inhibition [5],inhibition [6],inhibition [7],inhibition [8],inhibition [9],inhibition [10]
Oc1cccc(-c2nc(-c3ccccc3)[nH]c2-c2ccncc2)c1,9.74%,4.12%,21.9%,3.06%,3.35%,14.5%,30%,12.8%,28.9%,1.16%
Nc1ccc(C#Cc2cncnc2Nc2ccc(OCc3cccc(F)c3)c(Cl)c2)cc1,3.64%,1.94%,8.1%,-0.01%,-1.74%,4.78%,3.99%,4.21%,3.42%,-3.06%
COc1cccc(-n2ncc3c(N/N=C/c4ccc(S(C)(=O)=O)cc4)ncnc32)c1,22.4%,31.9%,57.4%,-3.44%,1.31%,7.5%,16.4%,8.25%,20.2%,-3.03%
c1ccc(Nc2ncc(-c3ccccc3)o2)cc1,6.84%,2.4%,6.64%,-1.32%,1.41%,5.93%,7.7%,5.02%,4.39%,2.39%
Cc1cc(-c2ccccn2)cc(C)c1/C=C/c1cncc(-c2nn[nH]n2)c1,0.93%,1.13%,11.4%,3.62%,-2.29%,5.62%,12.4%,4.7%,5.23%,1.48%
COC(=O)c1cncc(/C=C/c2c(C)cc(O)cc2C)c1,7.16%,4.43%,18.8%,2.93%,-0.01%,6.07%,9.71%,5.41%,8.24%,1.93%
NS(=O)(=O)c1ccc(N/N=C2\C(=O)Nc3ccc(Cl)cc32)cc1,5.46%,1.72%,3.69%,1.01%,3.02%,4.45%,4.35%,5.27%,4.36%,-0.52%
CN(C)CCCn1c(-c2nonc2N)nc2cnccc21,1.97%,0.2%,0.44%,1.32%,0.96%,5.59%,6.07%,5.51%,5.34%,7.16%
Nc1nccc(C#Cc2cncnc2Nc2ccc(OCc3cccc(F)c3)c(Cl)c2)n1,3.66%,-0.62%,5.85%,1.97%,3.29%,3.49%,6.72%,3.75%,5.29%,-0.89%
Nc1nccc(-c2c(-c3ccc(F)cc3)ncn2CCCN2CCOCC2)n1,5.61%,2.87%,9.05%,-2.08%,1.23%,5.83%,6.07%,6.08%,7.12%,11.6%
[O-][S+]1CCN(Cc2ccc(-c3ccc4ncnc(Nc5ccc(OCc6ccccc6)c(Cl)c5)c4c3)o2)CC1,2.86%,6.47%,39.1%,-3.44%,1.8%,3.08%,3.86%,2.34%,3.29%,-1.87%
CCOc1nccc2c1nc(-c1nonc1N)n2CC,5.64%,2.27%,6.31%,2.73%,1.9%,2.88%,2.64%,3.44%,2.45%,-1.34%
NC(=O)c1cccc(Nc2nccc(Nc3cccc(F)c3)n2)c1,57%,4.5%,22.5%,-0.99%,4.21%,0.82%,3.59%,1.61%,3.25%,0.33%
Nc1nccc(-c2c(-c3ccc(F)cc3)nn3cc(C(F)(F)F)ccc23)n1,1.24%,0.91%,1.92%,-0.68%,-1.16%,0.06%,0.3%,0.14%,-0.28%,-3.59%
COc1cc(Nc2nccc(-c3cnn4ncccc34)n2)cc(OC)c1,14.9%,9.16%,39.8%,4.5%,14.2%,3.83%,28.9%,4.91%,28.7%,-0.8%
CS(=O)(=O)CCNCc1nc(-c2ccc3ncnc(Nc4ccc(OCc5cccc(C(F)(F)F)c5)cc4)c3c2)cs1,1.66%,1.94%,3.56%,1.5%,0.78%,1.81%,2.12%,2.15%,-0.18%,0.97%
COc1cc2ncn(-c3cc(OCc4ccccc4S(C)(=O)=O)c(C#N)s3)c2cc1OC,20.1%,8.67%,39.2%,,4%,5.38%,8.14%,4.97%,6.91%,5.23%
COc1ccc2ncnc(Nc3ccc(OCc4ccccc4)cc3)c2c1,3.15%,5.76%,22.9%,1.97%,1.84%,3.6%,2.93%,3.51%,2.24%,-0.56%
ON=C1CCc2cc(-c3nc(C4CCNCC4)[nH]c3-c3ccncc3)ccc21,1.37%,-1.71%,0.86%,1.57%,1.96%,,,,,-7.53%
Cc1ccc2c(-c3ccnc(Nc4cccc(C(F)(F)F)c4)n3)c(-c3ccccc3)nn2n1,17.5%,53.8%,91.8%,0.09%,2.06%,6.35%,14.1%,4.17%,8.85%,4.15%
